Our source for the growth values is PubChem BioAssay (NCI).

The panel holds about 83,000 compounds, 20% with a hit somewhere; the sample as a whole holds those more often.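 Negative percent growth values reflect cell death: -40 means 40% of the cells present at the start died, and -100 means all died.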 Values without a mark were called inactive. Active and inactive are the calls of the source. The calls were made as follows: active = growth percent below 10; inactive = the rest.

For the test, the system named is MDA-MB-468 breast. The experiment in a line: NCI-60 one-dose screen, 48 h (100 = growth as untreated, 0 = no growth, -100 = all killed). The settings on record: 10 µM unless noted.
Regarding `Cc1cc(C)cc(Nc2ccc([N+](=O)[O-])c(NCCN3CCOCC3)n2)c1`, the growth is 20.8%.

`C[C@H]1[C@H]2[C@H]3CC[C@@H]4[C@@]5(C)C/C(=C/c6cccnc6)C(=O)C(C)(C)[C@@H]5CC[C@@]4(C)[C@]3(C)CC[C@]23CO[C@]1(C)[C@@H](C(=O)/C=C\c1cccnc1)C3`: the growth was -5.83% (active).

As to `NNC(=O)c1ccccc1N`, the growth is 94.8%.

Consider `Cc1nc2cc(Nc3nc(N4CCCCC4)nc(N4CCOCC4)n3)ccc2n1Cc1ccccc1`, for which the growth is 70.1%.

Regarding `O=C(c1cccs1)c1ccccc1Cc1ccccc1`, the growth is 100%.

As for `O=S(=O)(Nc1ccc(-n2cnc3cc(-c4ccc(O)cc4)ccc32)cc1)c1ccccc1`, the growth was 100%.

For the molecule `O=C1CSc2ccccc2N1`, the growth is 112%.

Turning to `N#Cc1cncc(-c2ccc3ncnc(Nc4cccc(Cl)c4)c3c2)c1`, the growth was 9.34% (active).

Turning to `CC1OC(n2c3ccccc3c3c4c(c5c6ccccc6[nH]c5c32)C(=O)N(CCN2CCCC2)C4=O)CC(O)C1O` (centres undefined), the growth was 26.2%.

Consider `COc1ccc(C/C(C)=C(/c2ccc(OCCN3CCCC3)cc2)c2ccc(OC(=O)NCc3ccccc3)cc2)cc1`, for which the growth was 78.9%.

With `O=C1NC(=O)C(Cc2ccc(OCc3ccc(-c4cc(F)c(F)c(F)c4)cc3)cc2)S1` (centres undefined), the growth is 53.4%.

With `Cc1ccc(Cl)cc1NC(=O)N(C)CCO`, the growth is 132%.

In the case of `C/C(=C\CCc1ccoc1)CC/C=C(\C)CCCN1CCC(CO)CC1`, the growth is 14.5%.

With `CN(C)c1ccc(-c2ccc(-c3ccc(C(=N)N)cn3)o2)cc1`, the growth was -64.4% (active).
